{
  "source": "paper PMC11006913",
  "assay_in_all_cases": "PBM; 200 nM protein, PBS",
  "conditions_in_all_cases": "dsDNA, one strand shown",
  "key": {"HOXC10 [1]": {"target": "HOXC10 (Homo sapiens, UniProt Q9NYD6 254-340)", "sequence (Q9NYD6 254-340)": "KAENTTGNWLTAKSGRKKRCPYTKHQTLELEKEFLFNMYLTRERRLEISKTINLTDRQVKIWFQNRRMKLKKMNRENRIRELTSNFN"}, "HOXC10 [2]": {"target": "HOXC10 (Homo sapiens, UniProt Q9NYD6 254-340, K271E)", "sequence (Q9NYD6 254-340 K271E)": "as the sequence (Q9NYD6 254-340) above, with K18E counted along it"}, "PROP1": {"target": "PROP1 (Homo sapiens, UniProt O75360 56-141, R99H)", "sequence (O75360 56-141 R99H)": "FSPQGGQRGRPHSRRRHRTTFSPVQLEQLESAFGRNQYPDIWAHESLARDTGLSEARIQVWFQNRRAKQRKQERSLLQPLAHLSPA"}, "NKX3-2 [3]": {"target": "NKX3-2 (Homo sapiens, UniProt P78367 192-278, P234S)", "sequence (P78367 192-278 P234S)": "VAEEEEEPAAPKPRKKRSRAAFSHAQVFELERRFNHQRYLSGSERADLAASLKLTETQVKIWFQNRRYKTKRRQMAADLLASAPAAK"}, "NKX3-2 [4]": {"target": "NKX3-2 (Homo sapiens, UniProt P78367 192-278)", "sequence (P78367 192-278)": "as the sequence (P78367 192-278 P234S) above, with S43P counted along it"}, "PITX2": {"target": "PITX2 (Homo sapiens, UniProt Q99697 72-157)"}, "ALX1 [5]": {"target": "ALX1 (Homo sapiens, UniProt Q15699 118-204, L144V)", "sequence (Q15699 118-204 L144V)": "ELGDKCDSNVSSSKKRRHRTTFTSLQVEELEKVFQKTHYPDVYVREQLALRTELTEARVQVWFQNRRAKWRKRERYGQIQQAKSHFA"}, "ALX1 [6]": {"target": "ALX1 (Homo sapiens, UniProt Q15699 118-204, L144R)", "sequence (Q15699 118-204 L144R)": "as the sequence (Q15699 118-204 L144V) above, with V27R counted along it"}, "ALX1 [7]": {"target": "ALX1 (Homo sapiens, UniProt Q15699 118-204)", "sequence (Q15699 118-204)": "as the sequence (Q15699 118-204 L144V) above, with V27L counted along it"}, "NKX2-6": {"target": "T1, NKX2-6 (Homo sapiens, UniProt A6NCS4 118-204, R150C)", "T1 sequence": "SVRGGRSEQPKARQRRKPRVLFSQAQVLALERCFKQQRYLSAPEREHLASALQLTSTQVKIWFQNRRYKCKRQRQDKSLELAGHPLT"}},
  "data": [
    {"sequence": "CCCCGGGG", "values": [
      {"measurement": "binding signal", "setting": "HOXC10 [1]", "value": "9.9 upbm affinity estimate (log intensity, higher = more binding, comparable within an allelic series)"},
      {"measurement": "binding signal", "setting": "HOXC10 [2]", "value": "9.91 upbm affinity estimate (log intensity, higher = more binding, comparable within an allelic series)"}
    ]},
    {"sequence": "GTCCGGAC", "values": [
      {"measurement": "binding signal", "setting": "PROP1", "value": "6.64 upbm affinity estimate (log intensity, higher = more binding, comparable within an allelic series)"}
    ]},
    {"sequence": "CCCCAGCG", "values": [
      {"measurement": "binding signal", "setting": "NKX3-2 [3]", "value": "10.5 upbm affinity estimate (log intensity, higher = more binding, comparable within an allelic series)"},
      {"measurement": "binding signal", "setting": "NKX3-2 [4]", "value": "10.6 upbm affinity estimate (log intensity, higher = more binding, comparable within an allelic series)"}
    ]},
    {"sequence": "CGGCCTGC", "values": [
      {"measurement": "binding signal", "setting": "PITX2", "value": "7.72 upbm affinity estimate (log intensity, higher = more binding, comparable within an allelic series)"}
    ]},
    {"sequence": "CCCAGCCG", "values": [
      {"measurement": "binding signal", "setting": "PITX2", "value": "8.01 upbm affinity estimate (log intensity, higher = more binding, comparable within an allelic series)"}
    ]},
    {"sequence": "CGGGCCGC", "values": [
      {"measurement": "binding signal", "setting": "ALX1 [5]", "value": "6.4 upbm affinity estimate (log intensity, higher = more binding, comparable within an allelic series)"},
      {"measurement": "binding signal", "setting": "ALX1 [6]", "value": "6.44 upbm affinity estimate (log intensity, higher = more binding, comparable within an allelic series)"},
      {"measurement": "binding signal", "setting": "ALX1 [7]", "value": "6.51 upbm affinity estimate (log intensity, higher = more binding, comparable within an allelic series)"}
    ]},
    {"sequence": "GGGGGGAC", "values": [
      {"measurement": "binding signal", "setting": "PROP1", "value": "6.19 upbm affinity estimate (log intensity, higher = more binding, comparable within an allelic series)"}
    ]},
    {"sequence": "AGCCGGCT", "values": [
      {"measurement": "binding signal", "setting": "ALX1 [5]", "value": "6.54 upbm affinity estimate (log intensity, higher = more binding, comparable within an allelic series)"},
      {"measurement": "binding signal", "setting": "ALX1 [6]", "value": "6.74 upbm affinity estimate (log intensity, higher = more binding, comparable within an allelic series)"},
      {"measurement": "binding signal", "setting": "ALX1 [7]", "value": "6.76 upbm affinity estimate (log intensity, higher = more binding, comparable within an allelic series)"}
    ]},
    {"sequence": "CCCTAGGG", "values": [
      {"measurement": "binding signal", "setting": "NKX3-2 [3]", "value": "10.6 upbm affinity estimate (log intensity, higher = more binding, comparable within an allelic series)"},
      {"measurement": "binding signal", "setting": "NKX3-2 [4]", "value": "10.5 upbm affinity estimate (log intensity, higher = more binding, comparable within an allelic series)"}
    ]},
    {"sequence": "CCCGGGAC", "values": [
      {"measurement": "binding signal", "setting": "NKX2-6", "value": "9.29 upbm affinity estimate (log intensity, higher = more binding, comparable within an allelic series)"}
    ]},
    {"sequence": "CAGGCCCG", "values": [
      {"measurement": "binding signal", "setting": "ALX1 [5]", "value": "6.27 upbm affinity estimate (log intensity, higher = more binding, comparable within an allelic series)"},
      {"measurement": "binding signal", "setting": "ALX1 [6]", "value": "6.24 upbm affinity estimate (log intensity, higher = more binding, comparable within an allelic series)"},
      {"measurement": "binding signal", "setting": "ALX1 [7]", "value": "6.21 upbm affinity estimate (log intensity, higher = more binding, comparable within an allelic series)"}
    ]},
    {"sequence": "CAGCGCCG", "values": [
      {"measurement": "binding signal", "setting": "HOXC10 [1]", "value": "9.95 upbm affinity estimate (log intensity, higher = more binding, comparable within an allelic series)"},
      {"measurement": "binding signal", "setting": "NKX2-6", "value": "9.39 upbm affinity estimate (log intensity, higher = more binding, comparable within an allelic series)"},
      {"measurement": "binding signal", "setting": "HOXC10 [2]", "value": "9.93 upbm affinity estimate (log intensity, higher = more binding, comparable within an allelic series)"}
    ]},
    {"sequence": "GCGCTGCC", "values": [
      {"measurement": "binding signal", "setting": "PITX2", "value": "8 upbm affinity estimate (log intensity, higher = more binding, comparable within an allelic series)"}
    ]},
    {"sequence": "CGCAGCGC", "values": [
      {"measurement": "binding signal", "setting": "PROP1", "value": "6.82 upbm affinity estimate (log intensity, higher = more binding, comparable within an allelic series)"}
    ]}
  ]
}
